Bioassay records (PubChem BioAssay)
BCR signal inh: qHTS Assay to Find Inhibitors of Chronic Active B-Cell Receptor Signaling; ABC-DLBCL IkBa-CBG/CBR reporter, luminescence ratio, 4 h; Potency, µM (titrated, usually from 46.1 µM), for the others: at the highest dose activity change, negative = inhibition, most hits filed as inhibitors; 340,000 compounds, 0.05% hits; active means well fitted inhibition curve with a large enough effect in the signal ratio, with a control signal flat, not every such curve was filed as active; inconclusive means small, poorly fitted or top-dose-only effect, or effect the other way, or a change in a side signal; the % refers to the signal ratio;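 further: potency means the concentration at half of the fitted maximal effect; plate controls were basal doxycycline-induced cells for no effect and cells given 10 µM MG132 for full effect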
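TMD8 ABC-DLBCL cells carrying doxycycline-inducible green luciferase fused to IkappaBalpha plus unfused red luciferase were exposed to compounds (up to 46 uM) for 4 hrs at 37C. Activity came from the overlap-corrected green/red luminescence ratio.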
D1 antag: Antagonist of Human D 1 Dopamine Receptor: qHTS | D(1A) dopamine receptor (Homo sapiens), P21728 | HEK293 TREx D1 cells, calcium flux, dopamine EC80; hits give low values | activity change, negative = inhibition, % at 10 µM | 360,000 compounds, 3.2% hits | AID 504652, 2011; in the data active means activity change below about -30%; further: on the % scale 0 is the no-effect control and ±100 the full control effect
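HEK293 T-REx cells expressing inducible, force-coupled D1 receptor; no-wash Ca dye, 30–90 min RT. Cmpd → 180 s read at 1 Hz → EC80 DA → 180 s read.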
D1 agonist: Allosteric Agonists of the Human D1 Dopamine Receptor: qHTS; 360,000 compounds, 1% hits; AID 504660, 2011; D(1A) dopamine receptor (Homo sapiens), P21728; activation, % at 2 µM; HEK293 T-REx D1 cells, calcium flux, agonist mode; in the data active means activation above about 30%; further: 0% is about no effect
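Inducible HEK293 T-REx D1 cells, force-coupled to calcium signalling, were plated at 4000 cells/well with tetracycline and held overnight at 30 C. After no-wash calcium dye loading, compound-evoked calcium rise over 180 s flagged agonists.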
D1 potentiator: Potentiators of Human D1 Dopamine Receptor: qHTS; 360,000 compounds, 0.036% hits; D(1A) dopamine receptor (Homo sapiens), P21728; AID 504651, 2011; HEK293 TREx D1 cells, calcium flux, dopamine EC20 potentiation; potentiation, % at 10 µM; in the data active means potentiation above about 30%; further: 0% is about no effect
DRD3 agonist: qHTS of D3 Dopamine Receptor Agonist: qHTS; 410,000 compounds, 0.58% hits; D3R DiscoveRx beta-arrestin cells, luminescence, 90 min; D(3) dopamine receptor (Homo sapiens), P35462; max activation, %; in the data active means max activation above about 30%; further: 0% is about no effect
Target sequence (P35462 whole entry, looked up): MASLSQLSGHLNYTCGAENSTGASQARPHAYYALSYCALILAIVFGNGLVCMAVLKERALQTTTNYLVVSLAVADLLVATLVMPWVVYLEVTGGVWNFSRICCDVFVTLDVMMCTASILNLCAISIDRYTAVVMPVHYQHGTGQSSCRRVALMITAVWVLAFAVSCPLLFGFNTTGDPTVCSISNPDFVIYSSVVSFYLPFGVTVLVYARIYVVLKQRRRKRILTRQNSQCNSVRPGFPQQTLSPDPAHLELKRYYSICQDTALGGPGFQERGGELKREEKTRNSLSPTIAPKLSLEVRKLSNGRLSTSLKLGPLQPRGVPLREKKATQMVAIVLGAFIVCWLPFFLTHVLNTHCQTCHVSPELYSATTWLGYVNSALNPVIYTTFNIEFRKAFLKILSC
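Agonist-mode cell screen: cells plated at 1500/well and incubated overnight at 37 °C, then exposed to library compounds for 90 min at 37 °C. Detection reagent was added for 30–60 min at room temperature, and luminescence was read.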
D3 antag: qHTS of D3 Dopamine Receptor Antagonist: qHTS; 360,000 compounds, 2.5% hits; D(3) dopamine receptor (Homo sapiens), P35462; AID 652054, 2013; D3R cells, DiscoveRx beta-arrestin luminescence, antagonist mode; hits give low values; max response, negative = inhibition, %; in the data active means max response below about -50%; inconclusive means no clear call, values can overlap the other calls; further: on the % scale 0 is the no-effect control and ±100 the full control effect
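Cells expressing the human receptor were seeded at 1500 cells/well, incubated overnight at 37 degrees C in 5% CO2, then exposed to library compounds with dopamine controls for 90 minutes at 37 degrees C before luminescent detection.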
Active calls of the source: *; ! = not active in a repeat. Hits are enriched below; roughly 6% of the tested compounds scored in any of these assays.

Results for CC(C)Sc1nc2ccc(Br)cc2[nH]1 ?
BCR signal inh: inconclusive; D1 antag: -33*; D1 agonist: 5; D1 potentiator: -5; DRD3 agonist: 2; D3 antag: 12

How did Cc1ccc(Nc2nc(N3CCOCC3)c3ccccc3n2)cc1 do in these assays?
BCR signal inh: inconclusive; D1 antag: -60*; D1 agonist: 1; D1 potentiator: -13; DRD3 agonist: 0; D3 antag: 8

Results for Cc1cc(C)c(O)c(CN(C)Cc2cc(Cl)cc(Cl)c2O)c1 ?
DRD3 agonist: 41*; D3 antag: 17

What do the screens show for `CC(C)c1nc2sc3c(=O)[nH]cnc3c2c2c1CCC2`?
BCR signal inh: inconclusive; D1 antag: -15; D1 agonist: 1; D1 potentiator: 3; DRD3 agonist: 52*; D3 antag: 7

What do the screens show for `COc1ccc(CCNC(=O)c2c([S-])n(-c3ccc(C)cc3)c3cccc[n+]23)cc1`?
BCR signal inh: 0%; D1 antag: -35*; D1 agonist: 1; D1 potentiator: -4; DRD3 agonist: -6; D3 antag: -26

What do the screens show for `Cc1cc(N2CCOCC2)ccc1/C=C\[N+](=O)[O-]`?
BCR signal inh: inconclusive; D1 antag: 11; D1 agonist: 47*; D1 potentiator: -2; DRD3 agonist: -1; D3 antag: 8

What do the screens show for `Cc1cc(Nc2cccc(Cl)c2)c2ccccc2n1`?
BCR signal inh: -6%; D1 antag: -65*; D1 agonist: 17; D1 potentiator: -10; DRD3 agonist: -5; D3 antag: -8

Results for Cc1cc(C)c(OCCN(C)C)c(Cl)c1 ?
BCR signal inh: -2%; D1 antag: -38*; D1 agonist: 0; D1 potentiator: 0; DRD3 agonist: -32; D3 antag: inconclusive

How did CCOc1ccccc1NS(=O)(=O)c1ccc(-c2cnc(C3CC3)o2)cc1 do in these assays?
BCR signal inh: inconclusive; D1 antag: -38*!; D1 agonist: 18; D1 potentiator: -2; DRD3 agonist: -3; D3 antag: -9

What do the screens show for `Cc1cc(C)c2sc(NC(=O)C3=COCCO3)nc2c1`?
BCR signal inh: inconclusive; D1 antag: -34*; D1 agonist: 0; D1 potentiator: 13; DRD3 agonist: 8; D3 antag: 10

How did CCOC(=O)/C=C/C(=O)OCC(=O)Nc1cccc(Cl)c1Cl do in these assays?
BCR signal inh: inconclusive; D1 antag: -13; D1 agonist: 0; D1 potentiator: -7; DRD3 agonist: 1; D3 antag: 4

How did Fc1ccccc1CSc1nnnn1-c1ccc2c(c1)OCO2 do in these assays?
BCR signal inh: inconclusive; D1 antag: -35*; D1 agonist: 9; D1 potentiator: -4; DRD3 agonist: -2; D3 antag: 50

Results for CC(=O)c1c(COC(=O)c2ccccc2)nc2ccccc2[n+]1[O-] ?
BCR signal inh: inconclusive; D1 antag: -7; D1 agonist: 15; D1 potentiator: -2; DRD3 agonist: 2; D3 antag: 30

What do the screens show for `COCCNCCCCSc1ccc(Cl)cc1`?
BCR signal inh: inconclusive; D1 antag: 9; D1 agonist: 8; D1 potentiator: -4; DRD3 agonist: -1; D3 antag: -59*

How did O=C(CSc1ccccc1)Nc1ccc(N2CCN(c3ccccc3)CC2)c(F)c1 do in these assays?
BCR signal inh: -8%; D1 antag: 6; D1 agonist: 1; D1 potentiator: -3; DRD3 agonist: -1; D3 antag: -26

How did O=C(O)c1ccc(/C=N/NC(=O)c2cc3c(ccc4ccccc43)o2)cc1 do in these assays?
BCR signal inh: inconclusive; D1 antag: -7; D1 agonist: 5; D1 potentiator: 7; DRD3 agonist: 1; D3 antag: 17

How did NC(=S)N/N=C/c1ccccc1OC(=O)c1cc2ccccc2oc1=O do in these assays?
BCR signal inh: 3%; D1 antag: -4; D1 agonist: -1; D1 potentiator: -1; DRD3 agonist: 0; D3 antag: -22

Results for O=C(Nc1cccc(F)c1)NC1CC2CCCC(C1)N2C1CC1 (configuration not stated) ?
BCR signal inh: -1%; D1 antag: -34*; D1 agonist: 3; D1 potentiator: -10; DRD3 agonist: -10; D3 antag: 0

How did CCOc1ccccc1NC(=O)C(=O)NCCc1sc(-c2cccc(F)c2)nc1C do in these assays?
D1 antag: 16; D1 agonist: 2; D1 potentiator: 9; DRD3 agonist: 7

What do the screens show for `Cc1c(Cl)cccc1-n1ncc(C(=O)Nc2ccc3c(c2)OCCO3)c1C1CCN(C(=O)OC(C)(C)C)CC1`?
D1 antag: -13; D1 agonist: 3; D1 potentiator: -2; DRD3 agonist: 14

Results for N#Cc1ccccc1NC(=O)C1CCCO1 (configuration not stated) ?
DRD3 agonist: 5; D3 antag: 20

Results for COc1ccc(NC(=O)Cn2c(CCC(=O)O)ccc2-c2ccccc2)cc1Cl ?
D1 antag: -16; D1 agonist: 0; D1 potentiator: 6; DRD3 agonist: 1

How did c1ccc(CNc2nc(-c3ccccn3)nc3ccccc23)cc1 do in these assays?
BCR signal inh: inconclusive; D1 antag: 32; D1 agonist: 3; D1 potentiator: 14; DRD3 agonist: -15; D3 antag: -74*

How did N#Cc1cc(Oc2cccc3cccnc23)c(-n2nnc3ccccc32)cc1C#N do in these assays?
BCR signal inh: 7.9µM*; D1 antag: -20; D1 agonist: 12; D1 potentiator: -2; DRD3 agonist: -47; D3 antag: inconclusive

What do the screens show for `O=C(c1ccccc1)c1ccc(OCC(O)CN2CCN(Cc3ccccc3)CC2)cc1` (configuration not stated)?
BCR signal inh: inconclusive; D1 antag: -7; D1 agonist: 13; D1 potentiator: -5; DRD3 agonist: -5; D3 antag: inconclusive

How did Cc1c(NS(=O)(=O)c2cccc3nsnc23)c(=O)n(-c2ccccc2)n1C do in these assays?
BCR signal inh: -1%; D1 antag: -90*; D1 agonist: 1; D1 potentiator: -3; DRD3 agonist: -8; D3 antag: -7

Results for CCOC(=O)c1ccccc1NC(=O)NCc1cccn1Cc1ccc(F)cc1 ?
D1 antag: 6; D1 agonist: 3; D1 potentiator: -1; DRD3 agonist: -7
